# Where “and” joins values, the source holds several entries; their conditions need not be identical. Identical values can stand only once. Inconclusive results are not listed. Calls of active or inactive are those of the source. Calls come from the whole dose curve; as a rule, active = well fitted curve in the direction sought with a large enough effect; inconclusive = small, poorly fitted or top-dose-only effect, or another doubt; inactive = no such curve, though single readings can be large or run the other way.
# Test: qHTS Assay for Identifying Gametocytocidal Compounds (AID 743244);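 note: actives lower the fluorescent signal which means gametocytes are killed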
# Conditions: P. falciparum 3D7 stage III-V gametocytes, alamarBlue, 72 h; max response: active compounds read low
# Method in brief: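 Compounds are pinned into medium, gametocytes (stage III–V, 3D7, 20,000 cells/well) added, and plates held 72 h at 37 °C in 5% CO2. AlamarBlue follows for 24 h before fluorescence reading.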
# % is set by controls: 0 for no effect and ±100 for the full control effect.
row,SMILES,max response
1,CNC(=O)C[C@@H](N)C(=O)N[C@@H](C(=O)N[C@@H]1C(=O)N2[C@@H]1SC(C)(C)[C@@H]2C(=O)O)c1ccc(O)cc1,-4.28% (inactive)
2,O=C1[O][Bi][O]c2ccccc21,14.5% (inactive)
3,NCC(O)CC(=O)O (stereo not given),10.8% (inactive)
4,COc1ccc2c(=O)c(C)c(-c3ccccc3)oc2c1CN(C)C,1.87% (inactive)
5,NCC[C@H](O)C(=O)N[C@@H]1C[C@H](N)[C@@H](O[C@H]2O[C@H](CN)CC[C@H]2N)[C@H](O)[C@H]1O[C@H]1O[C@H](CO)[C@@H](O)[C@H](N)[C@H]1O,-1.8% (inactive)
6,COC(=O)C(CN)c1c[nH]c2ccc(OC)cc12 (stereo not given),-6.34% (inactive)
7,c1ccc(-n2cnnn2)cc1,0.811% (inactive)
8,CC(C)(COP(=O)(O)OP(=O)(O)OC[C@H]1O[C@@H](n2cnc3c(N)ncnc32)[C@H](O)[C@@H]1OP(=O)(O)O)C(O)C(=O)NCCC(=O)NCCS (stereo not given in full),-9.49% (inactive)
9,NC[C@H]1O[C@H](O[C@H]2[C@H](O)[C@@H](O[C@H]3O[C@H](CO)[C@@H](O)[C@H](N)[C@H]3O)[C@H](N)C[C@@H]2N)[C@H](N)C[C@@H]1O,-3.45% (inactive)
10,CO/N=C(\C(=O)N[C@@H]1C(=O)N2C(C(=O)O)=C(CSC(=O)c3ccco3)CS[C@H]12)c1csc(N)n1,-2.3% (inactive)
11,COc1ccc(/C=N/NC(=O)c2ccncc2)c(C(=O)O)c1OC,9% (inactive)
12,C(=C\c1ccncc1)/c1ccccc1,1.05% (inactive) and -0.436% (inactive)
13,O=C(O)c1cc(N=Nc2ccc(O)c(C(=O)O)c2)ccc1O,0.0283% (inactive)
14,C[C@H](CCCC(C)(C)O)[C@H]1CC[C@H]2[C@@H]3CC=C4C[C@@H](O)CC[C@]4(C)[C@H]3CC[C@]12C,-7.2% (inactive)
15,CC12CCC(C1)C(C)(C)C2=O (stereo not given),-0.872% (inactive)
16,COc1ccc2nc(NC(=O)Nc3ccccc3)sc2c1,-0.997% (inactive)
17,CC(=O)Oc1cccc2c1C(=O)c1c(OC(C)=O)cc(C(=O)O)cc1C2=O,-7.57% (inactive)
18,CC(C)(C)C(=O)OCC(=O)[C@H]1CC[C@H]2[C@@H]3CCC4=CC(=O)CC[C@]4(C)[C@H]3CC[C@]12C,6.08% (inactive)

row,SMILES,max response
1,O=C1c2ccccc2CN2C(=O)c3ccccc3CN12,10.5% (inactive)
2,CCN(CC)CCOc1ccccc1OC,-0.561% (inactive)
3,CC(=O)OCC(=O)[C@@]1(O)CC[C@H]2[C@@H]3CCC4=CC(=O)CC[C@]4(C)C3=CC[C@@]21C,-8.18% (inactive)
4,Cc1ncc(COP(=O)(O)O)c(CN)c1O,-10.8% (inactive)
5,CCCCCCCCCCCC(=O)OC[C@@H](O)C1OC[C@H](O)[C@H]1O (stereo not given in full),-8.97% (inactive)
6,O=C(O)COc1ccc(CCNS(=O)(=O)c2ccccc2)s1,-5.07% (inactive)
7,CCN(CC)CCOc1ccc2nc(N(C)C)sc2c1,-4.7% (inactive)
8,CCCCCCCCCCCCCC(=O)OCC(COP(=O)([O-])OCC[N+](C)(C)C)OC(=O)CCCCCCCCCCCCC (stereo not given),8.75% (inactive)
9,CN[C@@H]1[C@H](O[C@H]2[C@H](O[C@H]3[C@H](O)[C@@H](O)[C@H](N=C(N)N)[C@@H](O)[C@@H]3N=C(N)N)O[C@@H](C)[C@]2(O)C=O)O[C@@H](CO)[C@H](O)[C@H]1O,14.8% (inactive)
10,COc1ccccc1N1CCN(CCCC(=O)c2ccc(F)cc2)CC1,18% (inactive)
11,C=C1[C@@H]2CC[C@@H](C2)C1(C)C,-12.4% (inactive)
12,NCC[C@H](O)C(=O)N[C@@H]1C[C@H](N)[C@@H](O[C@H]2O[C@H](CN)[C@@H](O)[C@H](O)[C@H]2O)[C@H](O)[C@H]1O[C@H]1O[C@H](CO)[C@@H](O)[C@H](N)[C@H]1O,-2.69% (inactive)
13,COC(=O)CC[C@H](N)C(=O)O,-4.69% (inactive)
14,FC(F)(F)C(F)(F)C(F)(F)C(F)(F)C(F)(F)F,-2.45% (inactive)
15,CCCCCCCCCCCCCCCC(=O)OC[C@@H](O)[C@H]1OC[C@H](O)[C@H]1O,-10.2% (inactive)
16,CC(C)CCC[C@@H](C)[C@H]1CC(=O)C2=C3CC[C@H]4C[C@@H](O)CC[C@]4(C)[C@H]3CC[C@@]21C,5.28% (inactive)
17,NC(=O)OC[C@@H]1[C@H](NC(=O)/C(=N\OCC(=O)O)c2csc(N)n2)C(=O)N1S(=O)(=O)O,-1.55% (inactive)

# Reference: PubChem BioAssay (NCATS)
